Results reported in PubChem BioAssay (Tox21).
Inconclusive results are not listed. Calls of active or inactive are those of the source. Unless noted, calls come from the whole dose curve; as a rule, active = well fitted curve in the direction sought with a large enough effect in the repeat runs; inconclusive = weak or mixed curves; inactive = no such curve, though single readings can be large; an effect the other way counts as inactive or inconclusive.

Legend:
[1] = qHTS assay to identify small molecule agonists of the vitamin D receptor (VDR) signaling pathway - cell viability counter screen (AID 743224); note: nearly all actives have a fitted effect of over 50% in size
Procedure, shortened: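 CellTiter-Glo viability readout on VDR-bla cells, measured after 16 h of compound treatment at 37C in the same wells.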

[2] = qHTS assay to identify small molecule antagonists of the vitamin D receptor (VDR) signaling pathway - cell viability counter screen (AID 743225); note: nearly all actives have a fitted effect of over 50% in size
Procedure, shortened: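 Cytotoxicity toward the VDR-bla HEK 293T line was scored by ATP-based CellTiter-Glo luminescence, read in the wells already used for the beta-lactamase readout after 16 h compound treatment under 3 nM 1-alpha,25-dihydroxyvitamin D3 stimulation.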

[3] = qHTS assay to identify small molecule agonists of the NFkB signaling pathway (AID 1159509; active = well fitted curve in the direction sought with a large enough effect in the signal ratio in the repeat runs, not every such curve was filed as active; the % refers to the signal ratio)
Procedure, shortened: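 Pathway activation was measured in ME-180 cells stably expressing beta-lactamase under NF-kB response element control. Substrate cleavage was read as the 460/530 nm emission shift after 5 hr compound incubation.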

[4] = qHTS assay to identify small molecule agonists of the NFkB signaling pathway - cell viability counter screen (AID 1159515; calls by dose curve; note: nearly all actives have a fitted effect of over 55% in size)
Procedure, shortened: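 Tox21 library compounds were tested for cytotoxicity against NFkB-bla ME-180 cells during a 5 hr exposure at 37 C. CellTiter-Glo luminescence served as the viability read-out.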

[5] = qHTS assay to identify small molecule agonists of the endoplasmic reticulum stress response signaling pathway (AID 1159516; active = well fitted activation curve with a large enough effect in the signal ratio in the repeat runs, not every such curve was filed as active; the % refers to the signal ratio)
Procedure, shortened: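 Fluorescence at 460 and 530 nm (405 nm excitation) reports beta-lactamase from an ER stress response element in HeLa cells treated 5 hr at 37 C.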

[6] = qHTS assay to identify small molecule agonists of the endoplasmic reticulum stress response signaling pathway - cell viability counter screen (AID 1159517; calls by dose curve; note: nearly all actives have a fitted effect of over 50% in size)
Procedure, shortened: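 Cpd-treated ESRE-bla HeLa (5 hr, 37 C) → LiveBLAzer 2 hr RT → CellTiter-Glo 30 min RT → luminescence.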

[7] = qHTS assay to identify small molecule antagonists of the retinoid-related orphan receptor gamma (ROR-gamma) signaling pathway - cell viability counter screen (AID 1159520); note: nearly all actives have a fitted effect of over 50% in size
Procedure, shortened: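 Tet-on ROR gamma CHO cells (1,000/well) were plated 4 hr, given compounds in DMSO for 2 hr at 37 C, then induced with 1 uM final doxycycline for 16 hr. Viability was read as ATP by CellTiter-Glo luminescence after 30 min.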

[8] = target: Nuclear receptor ROR-gamma (Homo sapiens) (UniProt P51449); assay: qHTS assay to identify small molecule antagonists of the retinoid-related orphan receptor gamma (ROR-gamma) signaling pathway (AID 1159521)
Procedure, shortened: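 Readout: ONE-Glo luciferase luminescence, 30 min at room temperature. System: Tet-on RORγ CHO, RORE-LUC. Sequence: compound 2 h, doxycycline 1 uM final, 16 h at 37 C.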

[9] = qHTS assay to identify small molecule agonists of the AP-1 signaling pathway - cell viability counter screen (AID 1159525; calls by dose curve; note: nearly all actives have a fitted effect of over 55% in size)
Procedure, shortened: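 Each titration point was normalised to DMSO and tetra n-octyl ammonium bromide controls. The read was Cell Titer Glo luminescence after 30 min at RT, following 5 h compound exposure of ME-180 AP-1-bla cells at 37 °C.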

[10] = qHTS assay to identify small molecule agonists of the AP-1 signaling pathway (AID 1159526; calls by dose curve)
[11] = target: Retinoic acid receptor RXR-alpha (Homo sapiens) (UniProt P19793); assay: qHTS assay to identify small molecule agonists of the RXR signaling pathway (AID 1159527; calls by dose curve; note: nearly all actives have a fitted effect of over 35% in size)
Sequence of Retinoic acid receptor RXR-alpha (Homo sapiens) (P19793 whole entry, looked up): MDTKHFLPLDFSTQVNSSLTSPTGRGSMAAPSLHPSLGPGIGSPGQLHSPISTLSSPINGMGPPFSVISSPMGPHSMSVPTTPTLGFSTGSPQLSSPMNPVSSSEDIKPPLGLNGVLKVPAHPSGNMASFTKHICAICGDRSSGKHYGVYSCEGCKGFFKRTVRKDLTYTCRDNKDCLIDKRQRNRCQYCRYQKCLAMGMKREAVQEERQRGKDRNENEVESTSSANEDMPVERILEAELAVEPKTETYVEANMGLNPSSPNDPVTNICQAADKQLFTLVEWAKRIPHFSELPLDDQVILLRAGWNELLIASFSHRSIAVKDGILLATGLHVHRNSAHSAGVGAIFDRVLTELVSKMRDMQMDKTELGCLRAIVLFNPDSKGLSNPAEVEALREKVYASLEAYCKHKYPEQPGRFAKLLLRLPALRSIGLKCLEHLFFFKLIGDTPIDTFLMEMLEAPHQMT
Procedure, shortened: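 Reporter activation is measured as beta-lactamase activity via FRET substrate cleavage (emission 460/530 nm) in HEK 293T cells expressing an RXR-alpha-driven bla construct, following 16 hr compound exposure at 37 C.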

[12] = qHTS assay to identify small molecule agonists of the RXR signaling pathway - cell viability counter screen (AID 1159529); note: nearly all actives have a fitted effect of over 50% in size
Procedure, shortened: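 Tox21 10K compounds were tested for cytotoxicity against GeneBLAzer RXR-alpha HEK 293T cells grown in 2% charcoal-stripped FBS. Exposure lasted 16 hr at 37 C, 5% CO2; viability read by CellTiter-Glo luminescence.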

[13] = qHTS assay to identify small molecule antagonists of the retinoid acid receptor (RAR) signaling pathway - cell viability counter screen (AID 1159551); note: nearly all actives have a fitted effect of over 35% in size
Procedure, shortened: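 In this counter screen, the RARE-luciferase line C3RL4 was exposed for 6 h at 37 C and 5% CO2 to compounds with retinol at 1 uM final. Cellular ATP, read by luminescence, served as the viability measure.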

[14] = qHTS assay to identify small molecule antagonists of the retinoic acid receptor (RAR) signaling pathway (AID 1159552; note: nearly all actives have a fitted effect of over 50% in size)
Procedure, shortened: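 Overnight-plated C3RL4 reporter cells get compound, then retinol to 1 uM final; plates sit 6 hr at 37 C, 5% CO2. A luciferase reagent is added and light output recorded after 30 min at room temperature.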

[15] = qHTS assay to identify small molecule agonists of the retinoic acid receptor (RAR) signaling pathway (AID 1159553); settings: C3RL4 RARE luciferase reporter, agonist, 6 h; activation: at 73.3 µM (top of the series)
Procedure, shortened: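 In this cell-based screen, 1,000 C3RL4 cells per well were cultured overnight, dosed with test chemicals in DMSO for 6 hr, and assessed for RARE luciferase luminescence.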

[16] = qHTS assay to identify small molecule antagonists of the estrogen related receptor (ERR) signaling pathway from Tox21 library - cell viability counter screen (AID 1224834); note: nearly all actives have a fitted effect of over 30% in size
Procedure, shortened: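 Counter screen run in ERR cells (2,000 cells/well): cells pre-incubated 6 h, then treated with compounds for 17.5 h at 37 C. Fluorescence was read 30 min after CellTiter-Fluor addition.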

[17] = target: Luciferin 4-monooxygenase (Photinus pyralis) (UniProt P08659); assay: qHTS assay to identify small molecule inhibitors of firefly luciferase (AID 1224835); note: nearly all actives have a fitted effect of over 25% in size
Sequence of Luciferin 4-monooxygenase (Photinus pyralis) (P08659 whole entry, looked up): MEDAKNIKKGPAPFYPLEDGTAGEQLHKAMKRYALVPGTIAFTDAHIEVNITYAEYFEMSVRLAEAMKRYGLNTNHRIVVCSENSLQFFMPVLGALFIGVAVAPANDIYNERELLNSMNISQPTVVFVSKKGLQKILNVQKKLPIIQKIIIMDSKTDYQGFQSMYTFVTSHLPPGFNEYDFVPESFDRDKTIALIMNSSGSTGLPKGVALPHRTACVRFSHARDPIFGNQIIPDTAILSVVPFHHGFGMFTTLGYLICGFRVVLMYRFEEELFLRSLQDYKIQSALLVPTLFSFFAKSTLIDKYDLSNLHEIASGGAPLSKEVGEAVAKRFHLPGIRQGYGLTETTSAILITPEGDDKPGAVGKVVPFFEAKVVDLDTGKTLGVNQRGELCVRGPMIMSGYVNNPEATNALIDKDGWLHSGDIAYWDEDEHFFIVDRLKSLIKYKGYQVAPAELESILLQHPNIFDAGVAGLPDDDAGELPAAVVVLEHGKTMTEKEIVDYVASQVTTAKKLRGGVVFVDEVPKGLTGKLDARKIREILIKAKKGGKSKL
Procedure, shortened: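 Quantitative HTS format; KM concentrations of both substrates. Purified P. pyralis FLuc activity quantified from luminescence images.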

[18] = qHTS assay to identify small molecule agonists of the constitutive androstane receptor (CAR) signaling pathway - cell viability counter screen (AID 1224836); note: nearly all actives have a fitted effect of over 45% in size
Procedure, shortened: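 Fluorescence from CellTiter-Fluor indicates live cells after 23 h exposure. The human hepatoma line expresses hCAR and a CYP2B6-2.2kb reporter. Incubation medium contains 0.75 uM PK11195 (final).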

[19] = qHTS assay to identify small molecule antagonists of the constitutive androstane receptor (CAR) signaling pathway - cell viability counter screen (AID 1224837); note: nearly all actives have a fitted effect of over 45% in size
Procedure, shortened: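 CITCO at 50 nM final was added alongside compounds (15 concentrations) to double-stable hCAR/CYP2B6-2.2kb HepG2 cells. Following 23 hr at 37 C, cell viability was quantified by CellTiter-Fluor fluorescence intensity.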

[20] = target: Nuclear receptor subfamily 1 group I member 3 (Homo sapiens) (UniProt Q14994); assay: qHTS assay to identify small molecule antagonists of the constitutive androstane receptor (CAR) signaling pathway (AID 1224838); note: nearly all actives have a fitted effect of over 40% in size
Sequence of Nuclear receptor subfamily 1 group I member 3 (Homo sapiens) (Q14994 whole entry, looked up): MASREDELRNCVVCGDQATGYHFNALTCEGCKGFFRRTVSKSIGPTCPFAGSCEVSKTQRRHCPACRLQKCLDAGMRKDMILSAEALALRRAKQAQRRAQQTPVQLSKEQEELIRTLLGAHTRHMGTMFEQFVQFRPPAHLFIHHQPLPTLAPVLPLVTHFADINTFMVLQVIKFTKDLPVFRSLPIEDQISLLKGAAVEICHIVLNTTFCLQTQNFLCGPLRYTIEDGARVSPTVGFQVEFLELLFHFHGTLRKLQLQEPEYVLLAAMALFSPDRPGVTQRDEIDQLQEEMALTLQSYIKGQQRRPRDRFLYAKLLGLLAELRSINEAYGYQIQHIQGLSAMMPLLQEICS
Procedure, shortened: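 Inhibition of CITCO-driven (50 nM final) CYP2B6 reporter expression is measured in HepG2 cells stably carrying hCAR. Fifteen compound concentrations are applied for 24 h at 37 C, followed by luciferase luminescence.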

Measured: Potency

C1=CCC(c2ccccc2)CC1 (configuration not stated)
not listed: [20]
inactive: all other assays above

CCCCCCCCCCCCC1CO1 (configuration not stated)
inactive: all assays above

O=c1[nH]c(=O)c2ccccc2o1
not listed: [20]
inactive: all other assays above

CCOC(=O)CCCCCCCCC(=O)OCC
inactive: all assays above

CC(C)c1ccccc1O
not listed: [1] | [20]
inactive: all other assays above

Cc1c(C(C)C)c(=O)n(-c2ccccc2)n1C
not listed: [2]
inactive: all other assays above

CC(=O)OC(C)c1ccccc1 (configuration not stated)
inactive: all assays above

CCC(O)C(C)(C)C (configuration not stated)
not listed: [20]
inactive: all other assays above

Cc1nc2ccccc2c(=O)o1
inactive: all assays above

CCN(CCO)c1cccc(C)c1
inactive: all assays above

Cc1ccccc1C
not listed: [20]
inactive: all other assays above

CC(C)SCc1ccco1
not listed: [20]
inactive: all other assays above
